Compounds without any hit were thinned out: in the full panel of roughly 83,000, 20% have a hit.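 Plates (96-well) were seeded with cells, treated with compound at one concentration, and incubated for 48 hours before percent growth was determined.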 Calls of active or inactive are those of the source. How the source made its calls: active means growth percent below 10; inactive means the rest.
Tests used:
Assay in all cases: NCI-60 one-dose screen, 48 h (100 = growth as untreated, 0 = no growth, -100 = all killed)
Settings in all cases: 10 µM unless noted
HCT-15 colon = tested on: HCT-15 colon
HT29 colon = tested on: HT29 colon
SNB-75 CNS = tested on: SNB-75 CNS
SNB-19 CNS = tested on: SNB-19 CNS
U251 CNS = tested on: U251 CNS
PC-3 prostate = tested on: PC-3 prostate
SK-MEL-5 melanoma = tested on: SK-MEL-5 melanoma
LOX IMVI melanoma = tested on: LOX IMVI melanoma
SK-MEL-28 melanoma = tested on: SK-MEL-28 melanoma

Measured: growth

CCOC(=O)C/C(=C\c1ccccc1)C(C)=O
inactive: HCT-15 colon 106% | HT29 colon 98.1% | SNB-75 CNS 101% | SNB-19 CNS 101% | U251 CNS 80.4% | PC-3 prostate 76.8% | SK-MEL-5 melanoma 106% | LOX IMVI melanoma 108% | SK-MEL-28 melanoma 111%

C[C@H]1OC(=O)/C=C/[C@@H](O)[C@@H](O)CCCCCCCC[C@@H]1O
inactive: HCT-15 colon 101% | HT29 colon 87% | SNB-75 CNS 90.5% | SNB-19 CNS 100% | U251 CNS 90.2% | PC-3 prostate 85.2% | SK-MEL-5 melanoma 98% | LOX IMVI melanoma 102% | SK-MEL-28 melanoma 108%

O=C1CCCC=CC[C@H]2C=C(Cl)C(=O)C2=CC[C@H](CCCCC(F)(F)F)OC(=O)CCCC=CC[C@H]2C=C(Cl)C(=O)C2=CC[C@H](CCCCC(F)(F)F)OC(=O)CCCC=CC[C@H]2C=C(Cl)C(=O)C2=CC[C@H](CCCCC(F)(F)F)O1
inactive: HCT-15 colon 68.6% [6.25 µM] | HT29 colon 42.2% [6.25 µM] | SNB-75 CNS 95.9% [6.25 µM] | SNB-19 CNS 65.2% [6.25 µM] | U251 CNS 36.4% [6.25 µM] | PC-3 prostate 71.9% [6.25 µM] | SK-MEL-5 melanoma 59.4% [6.25 µM] | LOX IMVI melanoma 18.7% [6.25 µM] | SK-MEL-28 melanoma 71.8% [6.25 µM]

NCCn1cc(-c2nc(-c3c[nH]c4ncccc34)cs2)c2ccccc21
inactive: HCT-15 colon 88.6% | HT29 colon 98.2% | SNB-75 CNS 61.9% | SNB-19 CNS 89.4% | U251 CNS 91.5% | PC-3 prostate 70.2% | SK-MEL-5 melanoma 77.2% | LOX IMVI melanoma 89.9% | SK-MEL-28 melanoma 107%

Cn1cc(-c2csc(-c3cn(CCNC(=O)OC(C)(C)C)c4ccc(F)cc34)n2)c2cccnc21
inactive: HCT-15 colon 52.8% | HT29 colon 76.2% | SNB-75 CNS 86.3% | SNB-19 CNS 90.3% | U251 CNS 82.2% | PC-3 prostate 25.9% | SK-MEL-5 melanoma 23.6% | LOX IMVI melanoma 71.9% | SK-MEL-28 melanoma 88.7%

C=C1C(=O)O[C@H]2[C@H]1CC/C(COC(=O)NCc1cc3ccccc3[nH]1)=C\CC[C@@]1(C)O[C@@H]21
active: HCT-15 colon -4.13% | HT29 colon -42.6% | SK-MEL-5 melanoma 9.31% | LOX IMVI melanoma -15.8% | SK-MEL-28 melanoma -26.9%
inactive: SNB-75 CNS 62% | SNB-19 CNS 58.8% | U251 CNS 54.6% | PC-3 prostate 38%

Cc1ccc(N(CC(=O)Nc2ccc(S(=O)(=O)NC3CCN(C)CC3)cc2)S(=O)(=O)c2ccc(Cl)cc2)cc1
active: SK-MEL-5 melanoma -9.84% | LOX IMVI melanoma -58.1% | SK-MEL-28 melanoma -68.3%
inactive: HCT-15 colon 90.6% | HT29 colon 10.2% | SNB-75 CNS 58.7% | SNB-19 CNS 88.3% | U251 CNS 19.5% | PC-3 prostate 84.1%

CCCCC[C@H]1CC=C2C(=O)C(Cl)=C[C@@H]2CC=CCCCC(=O)O[C@@H](CCCCC)CC=C2C(=O)C(Cl)=C[C@@H]2CC=CCCCC(=O)O[C@@H](CCCCC)CC=C2C(=O)C(Cl)=C[C@@H]2CC=CCCCC(=O)O1
inactive: HCT-15 colon 71.6% [8 µM] | HT29 colon 44.4% [8 µM] | SNB-75 CNS 106% [8 µM] | SNB-19 CNS 61.3% [8 µM] | U251 CNS 35.2% [8 µM] | PC-3 prostate 70.2% [8 µM] | SK-MEL-5 melanoma 62.2% [8 µM] | LOX IMVI melanoma 14.5% [8 µM] | SK-MEL-28 melanoma 52% [8 µM]

Fc1ccc(Nc2nc(Nc3ccc(-c4nc5ccccc5[nH]4)cc3)nc(N3CCCC3)n2)cc1
inactive: HT29 colon 36.1% | SNB-75 CNS 65.4% | SNB-19 CNS 103% | U251 CNS 55.8% | PC-3 prostate 33.8% | SK-MEL-5 melanoma 87% | SK-MEL-28 melanoma 47.7%
active: HCT-15 colon -8.99% | LOX IMVI melanoma 3.18%

COC(=O)[C@]12CC[C@@H](C)[C@H](C)[C@@H]1C1=CC[C@@H]3[C@@]4(C)C[C@@H](OC(C)=O)[C@H](O)[C@@](C)(COC(C)=O)[C@@H]4[C@H](O)C[C@@]3(C)[C@]1(C)CC2
active: HCT-15 colon -79.4% | HT29 colon -84.1% | SNB-75 CNS -81.1% | SNB-19 CNS -82.6% | U251 CNS -94.2% | PC-3 prostate -95.1% | SK-MEL-5 melanoma -99.9% | LOX IMVI melanoma -100% | SK-MEL-28 melanoma -88.3%

COc1ccc2c(c1)c(-c1nc(-c3c[nH]c4ncccc34)cs1)cn2CCN
inactive: HCT-15 colon 43.7% | HT29 colon 55.9% | SNB-75 CNS 56.6% | SNB-19 CNS 79.4% | U251 CNS 66.7% | PC-3 prostate 42.8% | SK-MEL-5 melanoma 72.9% | LOX IMVI melanoma 66% | SK-MEL-28 melanoma 100%

C=CC(=O)N[C@H](Cc1ccc(-c2cc(Cl)cc(Cl)c2)cc1)[C@H](O)[C@@H](O)C(=O)O
inactive: HCT-15 colon 96% | HT29 colon 81.5% | SNB-75 CNS 87% | SNB-19 CNS 99.5% | U251 CNS 80.2% | PC-3 prostate 63.9% | SK-MEL-5 melanoma 91.6% | LOX IMVI melanoma 95.6% | SK-MEL-28 melanoma 106%

O=C(NCN1C(=O)c2cccc3cccc(c23)C1=O)N1CCC(Cc2ccccc2)CC1
inactive: HCT-15 colon 104% | HT29 colon 70.1% | SNB-75 CNS 89.4% | SNB-19 CNS 92.5% | U251 CNS 97.5% | PC-3 prostate 72.9% | SK-MEL-5 melanoma 101% | LOX IMVI melanoma 97.5% | SK-MEL-28 melanoma 107%

O=C1CCC/C=C\C[C@H]2C=C(Cl)C(=O)/C2=C/C[C@H](CCCCC(F)(F)F)OC(=O)CCC/C=C\C[C@H]2C=C(Cl)C(=O)/C2=C/C[C@H](CCCCC(F)(F)F)O1
active: HCT-15 colon 1.46% [7.5 µM] | HT29 colon -50.5% [7.5 µM] | SNB-75 CNS -1.55% [7.5 µM] | SNB-19 CNS -37.9% [7.5 µM] | U251 CNS -67.7% [7.5 µM] | PC-3 prostate -44.8% [7.5 µM] | SK-MEL-5 melanoma -94.1% [7.5 µM] | LOX IMVI melanoma -80.2% [7.5 µM] | SK-MEL-28 melanoma -52.6% [7.5 µM]

Reference: PubChem BioAssay (NCI)
